Compound activity from PubChem.
Tgondii IFNg – T. gondii growth inhibition under IFN-gamma; Toxoplasma gondii growth in IFN-gamma-treated host cells; active compounds read low; activity change, negative = inhibition, % (concentration not given with the values); 3.8% of 69,000 active; in the data active = activity change below about -70%, passing the limit was not always enough;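 note: host cells are HeLa cells infected with Toxoplasma gondii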
* marks the source's active call; other numbers are inactive results; i = inactive; ! = not confirmed by another sample. This is one part of a sample in which hits are shown more often than they occur.

SMILES	Tgondii IFNg
COCC(C)(C)CNC(=O)[C@]12CC[C@](C)([C@@H](O)C1)C2(C)C	2.3
COc1ccccc1C(=O)Nc1ccc(-c2nc(Cn3cc(C)cn3)c(C)o2)cc1	15.3
O=C(c1nccc2ccccc12)N1C2CCC1CC(c1ccc(F)cc1)C2 (centres undefined)	-2.6
CCc1ccc(C(=O)N2CCC3(CC2)Nc2cc(OC)ccc2-n2cccc23)cc1	15.7
Cc1nc2ncnn2c(NCc2ccc3c(c2)OCO3)c1Cc1ccccc1	-95.5*
CCc1cccc(NC(=O)CCC(=O)NCC2(C)CCCO2)c1 (centres undefined)	-4.8
Cn1cc(CN2CCC(c3n[nH]c(=O)n3Cc3ccccc3)CC2)cn1	2.8
COc1ccccc1-c1ccc2c(c1)[C@H]1[C@H](CCN1Cc1ccccc1F)[C@@H](CO)N2	-56.2
O=C(Cn1c(=O)cc(C(=O)N2CCCC2)c2ccccc21)Nc1cccc(C(F)(F)F)c1	-4.4
COc1ccc(C(=O)Nc2ccc(-c3nc(Cn4nc(C)cc4C)c(C)o3)cc2)cc1F	113.9
c1cc(-n2ccnc2)cc(-n2cnnc2)c1	34.7
CCOc1ccccc1NC(=O)Cn1c(=O)cc(C(=O)N2CCc3ccccc3C2)c2ccccc21	-13.8
CCOc1ncccc1-c1noc(CN2CCCCC2C)n1 (centres undefined)	74.3
CCCNC(=O)Cn1c(=O)cc(-c2nc(C(C)C)no2)c2ccccc21	42.7
CCOC(=O)c1nc(Nc2ccc(C)c(C)c2)c2ccccc2n1	-47.9
Cc1nnc([C@H]2CO[C@H]3CN(C(=O)c4ccc(C)s4)C[C@H]32)o1	-15.3
O=C(Cn1ncc2c(N3CCN(c4ccccn4)CC3)ncnc21)Nc1cccc(Cl)c1	-50.1
c1ccc2c(N3CCOCC3)nc(N3CCOCC3)nc2c1	-3.6
O=C(Cn1ncc2c(N3CCCC3)ncnc21)Nc1ccc(OC(F)(F)F)cc1	-0.5
O=c1cccc(-c2cccc3cccnc23)[nH]1	1.1
CCOC(=O)C1CCN(C(=O)c2sc(-c3cn(C(C)C)c4ncccc34)nc2C)CC1	-51.0
O=C(O)c1ccc2nc3c(nc2c1)-c1cccc2cccc-3c12	-109.6*
COc1ccc(NC(=O)NCC(c2cccnc2)c2cn(C)c3ccccc23)c(OC)c1 (centres undefined)	i
COc1cccc(NC(=O)N2CCCC3(C2)Nc2cccnc2NC3=NC2CCCC2)c1 (centres undefined)	-6.8
Cc1ccc2c(c1)c1nc3ccccc3nc1n2C	-63.2
SMILES	Tgondii IFNg
O=C(Nc1ccccc1)OCCCCCOC(=O)Nc1ccccc1	-18.5
Cc1nnsc1C(=O)OCc1cc(F)cc(F)c1	-77.1*
O=S(=O)(Oc1cc(Cl)cc(Cl)c1)c1cccc2nsnc12	-7.0
Cc1cccc(CN2CCC3(CC2)N=C(c2cccc(F)c2)C(=O)N3)c1	67.4
COc1ccc(C(=O)N(c2ccc(C(C)C)cc2)C2(C(=O)NCc3ccccc3)CCN(C(C)=O)CC2)cc1	-95.5*
CCc1nnc(NC(=O)CSc2nnnn2C)s1	-8.1
Cc1ncccc1C(=O)N1CCc2c(c(C(=O)O)nn2C)C1	3.3
Cc1ccc(NC(=O)C2(c3ccc4c(c3)OC(F)(F)O4)CC2)nc1-c1cccc(C(=O)O)c1	-1.6
CCc1cn[nH]c1C1CCN(c2cc(C(C)C)nc(C(F)(F)F)n2)CC1	-23.5
CCC(=O)Nc1ccc2c(c1)OC[C@H](C)N(Cc1ccccc1)C[C@@H](C)[C@@H](OC)CN(C)C2=O	210.7
CO[C@H]1/C=C\C=C(/C)C(=O)NC2=CC(=O)C(NCCN(C)C)=C(C[C@@H](C)C[C@H](OC)[C@H](O)[C@@H](C)/C=C(\C)[C@@H]1OC(N)=O)C2=O	-81.8*!
COc1ccccc1OCC(=O)NCCc1csc(-c2ccc(Cl)cc2)n1	65.2
COc1ccc(C[C@H](N)C(=O)N[C@@H]2[C@@H](CO)OC(n3cnc4c(N(C)C)ncnc43)[C@@H]2O)cc1 (some centres undefined)	-79.5*!
Cc1cccc2cc(CN(Cc3ccccc3)C(=O)Nc3ccc(F)cc3)c(=O)[nH]c12	-104.1*
COc1ccc(NC(=O)c2ccc3nc(-c4ccoc4)c(-c4ccoc4)nc3c2)cc1OC	57.4
CCOc1ccc(C(=O)NCCc2sc(-c3cccc(C)c3)nc2C)cc1	117.2
COc1cc2c(cc1CNS(=O)(=O)c1ccc3[nH]c(=O)[nH]c(=O)c3c1)CCC2	6.9
CCOC(=O)c1cc(C#N)c(N2CCN(C(=O)OCC)CC2)nc1C(F)(F)F	27.6
CCC(C(=O)NCc1ccccn1)n1c2ccccc2c2cnn(C)c(=O)c21 (centres undefined)	10.8
C[C@@H]1CN([C@@H](C)CO)C(=O)c2cc(NC(=O)Nc3ccc(C(F)(F)F)cc3)ccc2O[C@@H](C)CCCCO[C@@H]1CN(C)S(=O)(=O)c1ccc(Cl)cc1	213.0
COc1ccc2c3c(n(C)c2c1)[C@H](CO)NCC31CCN(Cc2ccncc2)CC1	-9.8
CCCC(=O)N1CCc2c([nH]c3ccccc23)C1c1cccc(OCC)c1 (centres undefined)	496.6
CN(C)CC(=O)N1CCCn2cnc(CNc3ncccn3)c2C1	13.5
C#CCNC(=O)CSCc1ccccc1Cl	75.1
O=C(CCC1Nc2c3ccccc3nc(=S)n2C1=O)NCCN1CCN(c2cccc(Cl)c2)CC1 (centres undefined)	7.1
SMILES	Tgondii IFNg
Cc1ccc(CN2CCC3(CCCN(c4ccc(C)nn4)C3)C2)cc1 (centres undefined)	-11.2
C=CCn1c(=O)c(-c2nc(-c3cccc(Br)c3)no2)c(O)c2ccccc21	111.4
Cc1nonc1C1CCCN1C(=O)c1cc(CC(C)C)on1 (centres undefined)	-7.5
COc1cc2ncnc(Nc3cccc(O)c3)c2cc1OC	-25.3
Cc1[nH]c2ccccc2c1CCNCc1ccc(/C=C/C(=O)NO)cc1	-81.6*!
COc1ccc(S(=O)(=O)NCCc2sc(-c3ccc(Cl)cc3)nc2C)cc1F	-4.1
COCCSc1nnc(NC(=O)COc2ccc3c(c2)OCO3)s1	-83.0*
COc1cccc(-c2nc(Cn3nnc(C(=O)Nc4ccccc4C)c3C)c(C)o2)c1OC	49.5
C[C@H](NC(=O)Cc1cc(F)cc(F)c1)C(=O)N[C@@H]1C(=O)N(C)c2ccccc2-c2ccccc21	-83.1*
CCO[C@H]1CN(S(=O)(=O)c2cccnc2)[C@H]2CCCO[C@@H]12	-4.3
Cc1ccc(C2(O)CCN(C(=O)Cn3nc(C)cc3N)CC2)nc1	0.8
COc1ccccc1CNC(=O)c1c(O)c2cccnc2n(-c2ccc(F)cc2)c1=O	-73.9*
COc1ccc(-c2nccc(CCC(F)(F)F)n2)cn1	-46.8
COc1ccc(Oc2ccc(NC(=O)Nc3ccc(SC(F)(F)F)cc3)cn2)cc1	-87.6*
C=CCN1C(=O)CCCC12CCCN(c1cc(OC)ncn1)C2 (centres undefined)	2.5
Cn1c(CN2CCCCC2)nc2cc(NC(=O)COc3ccc4c(c3)OCO4)ccc21	-12.0
COc1ccc(OC)c(-n2cnnc2C(C)n2cccn2)c1 (centres undefined)	2.6
CO[C@@H]1CCN(C2CCOCC2)C[C@@H]1Cc1ccccc1	-1.4
CCCCC(=O)O[C@]1(C(=O)CO)[C@@H](C)CC2C3CCC4=CC(=O)C=C[C@]4(C)[C@@]3(F)C(O)C[C@@]21C (some centres undefined)	1.2
O=C1OC(=O)C2C3CCC(O3)C12 (centres undefined)	-74.6*
Cc1ccc(C2c3[nH]c4ccccc4c3CCN2C(=O)c2ccc(F)cc2)cc1 (centres undefined)	i
COc1cc(C(=O)OCCCN(C)C)cc(OC)c1OC	0.1
CCC(C(=O)Nc1nccs1)N1C[C@H]2C[C@H](O)[C@H](O)C[C@H]2C1 (some centres undefined)	10.9
